The values below come from PubChem BioAssay (NCI).

Each structure is given as a SMILES string. Compounds without any hit were thinned out: in the full panel of roughly 79,000, 15% have a hit. Values without a mark were called inactive. Activity calls are given as the source filed them. Rule as the data show it: active = growth inhibition above about 70%; inactive = the rest.

Assay [1] is described as follows: NCI Yeast Anticancer Drug Screen. Data for the rad50 strain (AID 155).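 Also: 0% = growth of vehicle-only cultures of the same strain.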 As to conditions: S. cerevisiae rad50 strain growth inhibition, active compounds read high. The essentials:
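Yeast carrying a defined DNA repair defect were exposed to test compounds, and growth was compared with vehicle-treated controls to give percent inhibition.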

Assay [2] can be described thus: NCI Yeast Anticancer Drug Screen. Data for the mec2-1 strain (AID 157). As to conditions: S. cerevisiae mec2-1 strain, active compounds read high. The essentials:
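Strain: mec2-1 (DNA repair/cell cycle alteration). Compound exposure, then growth measured; inhibition expressed relative to vehicle.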

Assay [3] can be described thus: NCI Yeast Anticancer Drug Screen. Data for the sgs1 mgt1 strain (AID 161).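 Also: 0% = growth of cultures given vehicle only.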 As to conditions: S. cerevisiae sgs1 mgt1 strain, active compounds read high. The essentials:
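Read-out: growth inhibition vs vehicle controls. Cells: mutant yeast strain deficient in DNA damage repair.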

A short description of assay [4]: NCI Yeast Anticancer Drug Screen. Data for the cln2 rad14 strain (AID 165).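 Also: 0% = growth equal to vehicle treated cultures.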 As to conditions: S. cerevisiae cln2 rad14 strain, active compounds read high. The essentials: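 Compounds are applied to the cln2 rad14 yeast strain, and growth is then compared with that of vehicle-treated cultures to give inhibition.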
Assay [5] is described as follows: NCI Yeast Anticancer Drug Screen. Data for the bub3 strain (AID 167). As to conditions: S. cerevisiae bub3 mutant strain, active compounds read high. The essentials: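 Compounds were applied to a genetically altered yeast strain carrying a cell-cycle control defect. Growth inhibition was scored against vehicle-treated controls.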
Assay [6] is described as follows: NCI Yeast Anticancer Drug Screen. Data for the mlh1 rad18 strain (AID 175). As to conditions: S. cerevisiae mlh1 rad18 strain growth inhibition, active compounds read high. The essentials: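 Read-out is yeast growth inhibition, calculated against vehicle-only controls. The compound was applied to a strain engineered with DNA damage repair alterations.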
[7] abbreviates: at 5.0 µM (retest, dose inferred, filed as 0.5).
Setting [8] is: at 50.0 µM (retest, dose inferred, filed as 5.0).

`O=C(N/N=C/c1cc(Br)cc(Br)c1[O-])c1ccccc1O.O=C(N/N=C/c1cc(Br)cc(Br)c1[O-])c1ccccc1O.[Zn+2]`: the growth inhibition was 96% (active) in assay [1] (setting [7]); 98% (active) in assay [1] (setting [8]); 52.5% in assay [1] (at 50.0 µM); 96% (active) in assay [2] (setting [7]); 96% (active) in assay [2] (setting [8]); 90.7% (active) in assay [2] (at 50.0 µM). Also, the growth inhibition in assay [3] (setting [7]) is 97% (active); in assay [3] (setting [8]), 98% (active); in assay [3] (at 50.0 µM), 85.5% (active); in assay [4] (setting [7]), 94% (active); in assay [4] (setting [8]), 96% (active); in assay [4] (at 50.0 µM), 64.5%. The growth inhibition in assay [5] (setting [7]) is 95% (active); in assay [5] (setting [8]), 96% (active); in assay [5] (at 50.0 µM) it was 88.1% (active); in assay [6] (setting [7]), 95% (active); in assay [6] (setting [8]), 97% (active); in assay [6] (at 50.0 µM), 83.5% (active).
Consider `O=[N+]([O-])c1cc([N+](=O)[O-])c(Cl)s1`, for which the growth inhibition is 98% (active) in assay [1] (setting [7]); 99% (active) in assay [1] (setting [8]); 99.5% (active) in assay [1] (at 50.0 µM); 99% (active) in assay [2] (setting [7]); 83% (active) in assay [2] (setting [8]); 99.7% (active) in assay [2] (at 50.0 µM). For the same compound, the growth inhibition in assay [3] (setting [7]) is 99% (active); in assay [3] (setting [8]) it was 100% (active); in assay [3] (at 50.0 µM), 99.4% (active); in assay [4] (setting [7]) it was 99% (active); in assay [4] (setting [8]), 98% (active); in assay [4] (at 50.0 µM), 99.3% (active). Besides, the growth inhibition in assay [5] (setting [7]) was 99% (active); in assay [5] (setting [8]), 99% (active); in assay [5] (at 50.0 µM) it was 99.5% (active); in assay [6] (setting [7]) it was 99% (active); in assay [6] (setting [8]) it was 99% (active); in assay [6] (at 50.0 µM), 99.6% (active).
As for `Cl[C](Cl)(Cl)[Hg][C](Cl)(Cl)Cl`, the growth inhibition in assay [1] (setting [7]) is 80% (active); in assay [1] (setting [8]), 96% (active); in assay [1] (at 50.0 µM), 89.8% (active); in assay [2] (setting [7]), 90% (active); in assay [2] (setting [8]), 94% (active); in assay [2] (at 50.0 µM), 92.7% (active). Also, the growth inhibition in assay [3] (setting [7]) is 100% (active); in assay [3] (setting [8]) it was 100% (active); in assay [3] (at 50.0 µM) it was 92.8% (active); in assay [4] (setting [7]), 99% (active); in assay [4] (setting [8]), 99% (active); in assay [4] (at 50.0 µM), 91.5% (active). Also, the growth inhibition in assay [5] (setting [7]) is 100% (active); in assay [5] (setting [8]), 97% (active); in assay [5] (at 50.0 µM), 91.3% (active); in assay [6] (setting [7]), 78% (active); in assay [6] (setting [8]), 95% (active); in assay [6] (at 50.0 µM) it was 90.2% (active).
Take `Cc1c2ccncc2c(CN(CCCl)CCCl)c2c3ccccc3n(C)c12`: the growth inhibition was 10% in assay [1] (setting [7]); 98% (active) in assay [1] (setting [8]); 90.3% (active) in assay [1] (at 50.0 µM); 17% in assay [2] (setting [7]); 99% (active) in assay [2] (setting [8]); 88.5% (active) in assay [2] (at 50.0 µM). The growth inhibition in assay [3] (setting [7]) is -25%; in assay [3] (setting [8]), 86% (active); in assay [3] (at 50.0 µM) it was 85.2% (active); in assay [4] (setting [7]) it was 6%; in assay [4] (setting [8]) it was 96% (active); in assay [4] (at 50.0 µM), 88.2% (active). In addition, the growth inhibition in assay [5] (setting [7]) was -10%; in assay [5] (setting [8]), 80% (active); in assay [5] (at 50.0 µM) it was 82.1% (active); in assay [6] (setting [7]), 24%; in assay [6] (setting [8]) it was 99% (active); in assay [6] (at 50.0 µM), 91.8% (active).
For `C[CH2][Sn]1([CH2]C)[O]C(=O)CC(=O)[O]1`, the growth inhibition in assay [1] (setting [7]) is 18%; in assay [1] (setting [8]) it was 37%; in assay [1] (at 50.0 µM), 48.2%; in assay [2] (setting [7]), 10%; in assay [2] (setting [8]) it was 35%; in assay [2] (at 50.0 µM), 70.6% (active). Besides, the growth inhibition in assay [3] (setting [7]) is 14%; in assay [3] (setting [8]), 55%; in assay [3] (at 50.0 µM), 37.8%; in assay [4] (setting [7]), 20%; in assay [4] (setting [8]) it was 19%; in assay [4] (at 50.0 µM), 65.8%. The growth inhibition in assay [5] (setting [7]) was 15%; in assay [5] (setting [8]) it was 54%; in assay [5] (at 50.0 µM) it was 59.1%; in assay [6] (setting [7]), 16%; in assay [6] (setting [8]), 24%; in assay [6] (at 50.0 µM) it was 16.5%.
As to `CC12OOC(c3ccccc31)c1c2ccc2ccccc12` (stereo not given), the growth inhibition was 62% in assay [1] (setting [7]); 98% (active) in assay [1] (setting [8]); 86% (active) in assay [1] (at 50.0 µM); 94% (active) in assay [2] (setting [7]); 99% (active) in assay [2] (setting [8]); 93.5% (active) in assay [2] (at 50.0 µM). Further, the growth inhibition in assay [3] (setting [7]) was 92% (active); in assay [3] (setting [8]) it was 99% (active); in assay [3] (at 50.0 µM), 90% (active); in assay [4] (setting [7]), 71% (active); in assay [4] (setting [8]), 99% (active); in assay [4] (at 50.0 µM), 88.5% (active). In addition, the growth inhibition is 97% (active) in assay [5] (setting [7]); 97% (active) in assay [5] (setting [8]); 90.5% (active) in assay [5] (at 50.0 µM); 90% (active) in assay [6] (setting [7]); 97% (active) in assay [6] (setting [8]); 90.2% (active) in assay [6] (at 50.0 µM).
As for `O=c1oc2ccccc2c(O)c1C(C/C(CCN1CCCC1)=N/O)c1ccccc1` (stereo not given), the growth inhibition is 28% in assay [1] (setting [7]); 28% in assay [1] (setting [8]); 79.8% (active) in assay [1] (at 50.0 µM); 22% in assay [2] (setting [7]); 22% in assay [2] (setting [8]); 81.7% (active) in assay [2] (at 50.0 µM). In addition, the growth inhibition in assay [3] (setting [7]) is 16%; in assay [3] (setting [8]), 16%; in assay [3] (at 50.0 µM), 76.8% (active); in assay [4] (setting [7]), -3%; in assay [4] (setting [8]), -3%; in assay [4] (at 50.0 µM), 64.2%. For the same compound, the growth inhibition in assay [5] (setting [7]) was 9%; in assay [5] (setting [8]), 9%; in assay [5] (at 50.0 µM) it was 72.4% (active); in assay [6] (setting [7]), 10%; in assay [6] (setting [8]), 10%; in assay [6] (at 50.0 µM), 79.2% (active).
In the case of `CC([CH2][Hg][Cl])c1ccccc1` (stereo not given), the growth inhibition in assay [1] (setting [7]) is 99% (active); in assay [1] (setting [8]) it was 99% (active); in assay [1] (at 50.0 µM) it was 99.3% (active); in assay [2] (setting [7]), 100% (active); in assay [2] (setting [8]), 100% (active); in assay [2] (at 50.0 µM) it was 99.5% (active). Moreover, the growth inhibition is 100% (active) in assay [3] (setting [7]); 99% (active) in assay [3] (setting [8]); 99.6% (active) in assay [3] (at 50.0 µM); 99% (active) in assay [4] (setting [7]); 99% (active) in assay [4] (setting [8]); 99.5% (active) in assay [4] (at 50.0 µM). Besides, the growth inhibition in assay [5] (setting [7]) is 99% (active); in assay [5] (setting [8]), 99% (active); in assay [5] (at 50.0 µM), 99.6% (active); in assay [6] (setting [7]), 100% (active); in assay [6] (setting [8]), 99% (active); in assay [6] (at 50.0 µM) it was 99.5% (active).
As for `COC1=C(Cl)C(=O)c2ccccc2C1=O`, the growth inhibition is 8% in assay [1] (setting [7]); 98% (active) in assay [1] (setting [8]); 99.2% (active) in assay [1] (at 50.0 µM); 15% in assay [2] (setting [7]); 99% (active) in assay [2] (setting [8]); 99.5% (active) in assay [2] (at 50.0 µM). The growth inhibition in assay [3] (setting [7]) is 6%; in assay [3] (setting [8]), 99% (active); in assay [3] (at 50.0 µM) it was 99.6% (active); in assay [4] (setting [7]) it was -2%; in assay [4] (setting [8]), 98% (active); in assay [4] (at 50.0 µM), 99.1% (active). For the same compound, the growth inhibition in assay [5] (setting [7]) is 30%; in assay [5] (setting [8]), 98% (active); in assay [5] (at 50.0 µM), 99.2% (active); in assay [6] (setting [7]), 7%; in assay [6] (setting [8]), 99% (active); in assay [6] (at 50.0 µM) it was 99.4% (active).
Take `BrP(NC1CCCCCC1)(c1ccccc1)(c1ccccc1)c1ccccc1`: the growth inhibition in assay [1] (setting [7]) was 43%; in assay [1] (setting [8]), 97% (active); in assay [1] (at 50.0 µM), 98.5% (active); in assay [2] (setting [7]) it was 39%; in assay [2] (setting [8]) it was 99% (active); in assay [2] (at 50.0 µM) it was 99.3% (active). In addition, the growth inhibition in assay [3] (setting [7]) is 47%; in assay [3] (setting [8]), 98% (active); in assay [3] (at 50.0 µM), 99.2% (active); in assay [4] (setting [7]), 12%; in assay [4] (setting [8]), 97% (active); in assay [4] (at 50.0 µM), 98.7% (active). Further, the growth inhibition in assay [5] (setting [7]) is 25%; in assay [5] (setting [8]) it was 98% (active); in assay [5] (at 50.0 µM), 99% (active); in assay [6] (setting [7]), 65%; in assay [6] (setting [8]) it was 98% (active); in assay [6] (at 50.0 µM) it was 99% (active).
